Measurements: ChEMBL document CHEMBL1961873, “Compounds: GSK PKIS; Assays: Nanosyn kinase panel” (2012)

What was measured:
[1] = biological target: T1, Inhibitor of nuclear factor kappa-B kinase subunit epsilon (Homo sapiens) (UniProt Q14164); conditions: at 1 µM;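 note: reported values are averaged percent inhibition figures against human IKKε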
T1 sequence (whole entry): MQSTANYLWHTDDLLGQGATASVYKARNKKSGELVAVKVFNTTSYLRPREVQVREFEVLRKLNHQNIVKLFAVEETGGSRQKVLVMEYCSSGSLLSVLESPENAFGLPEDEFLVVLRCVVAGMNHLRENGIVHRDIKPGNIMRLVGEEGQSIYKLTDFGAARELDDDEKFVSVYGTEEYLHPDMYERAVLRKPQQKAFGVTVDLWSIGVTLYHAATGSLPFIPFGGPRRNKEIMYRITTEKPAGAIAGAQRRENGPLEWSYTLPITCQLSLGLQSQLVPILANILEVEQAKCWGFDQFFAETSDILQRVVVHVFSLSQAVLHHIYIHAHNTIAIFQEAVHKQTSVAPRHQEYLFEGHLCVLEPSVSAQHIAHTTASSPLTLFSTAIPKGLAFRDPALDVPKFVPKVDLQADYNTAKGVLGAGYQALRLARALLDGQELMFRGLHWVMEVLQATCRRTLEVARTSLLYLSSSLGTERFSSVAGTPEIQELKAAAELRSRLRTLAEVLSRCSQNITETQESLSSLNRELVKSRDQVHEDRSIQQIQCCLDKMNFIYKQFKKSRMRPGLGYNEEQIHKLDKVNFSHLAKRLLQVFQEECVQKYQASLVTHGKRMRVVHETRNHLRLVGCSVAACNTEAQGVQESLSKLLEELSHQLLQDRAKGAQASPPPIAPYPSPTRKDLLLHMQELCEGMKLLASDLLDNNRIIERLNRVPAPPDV

[2] = biological target: T2, Serine/threonine-protein kinase Nek1 (Homo sapiens) (UniProt Q96PY6); conditions: at 0.1 µM
T2 sequence (whole entry): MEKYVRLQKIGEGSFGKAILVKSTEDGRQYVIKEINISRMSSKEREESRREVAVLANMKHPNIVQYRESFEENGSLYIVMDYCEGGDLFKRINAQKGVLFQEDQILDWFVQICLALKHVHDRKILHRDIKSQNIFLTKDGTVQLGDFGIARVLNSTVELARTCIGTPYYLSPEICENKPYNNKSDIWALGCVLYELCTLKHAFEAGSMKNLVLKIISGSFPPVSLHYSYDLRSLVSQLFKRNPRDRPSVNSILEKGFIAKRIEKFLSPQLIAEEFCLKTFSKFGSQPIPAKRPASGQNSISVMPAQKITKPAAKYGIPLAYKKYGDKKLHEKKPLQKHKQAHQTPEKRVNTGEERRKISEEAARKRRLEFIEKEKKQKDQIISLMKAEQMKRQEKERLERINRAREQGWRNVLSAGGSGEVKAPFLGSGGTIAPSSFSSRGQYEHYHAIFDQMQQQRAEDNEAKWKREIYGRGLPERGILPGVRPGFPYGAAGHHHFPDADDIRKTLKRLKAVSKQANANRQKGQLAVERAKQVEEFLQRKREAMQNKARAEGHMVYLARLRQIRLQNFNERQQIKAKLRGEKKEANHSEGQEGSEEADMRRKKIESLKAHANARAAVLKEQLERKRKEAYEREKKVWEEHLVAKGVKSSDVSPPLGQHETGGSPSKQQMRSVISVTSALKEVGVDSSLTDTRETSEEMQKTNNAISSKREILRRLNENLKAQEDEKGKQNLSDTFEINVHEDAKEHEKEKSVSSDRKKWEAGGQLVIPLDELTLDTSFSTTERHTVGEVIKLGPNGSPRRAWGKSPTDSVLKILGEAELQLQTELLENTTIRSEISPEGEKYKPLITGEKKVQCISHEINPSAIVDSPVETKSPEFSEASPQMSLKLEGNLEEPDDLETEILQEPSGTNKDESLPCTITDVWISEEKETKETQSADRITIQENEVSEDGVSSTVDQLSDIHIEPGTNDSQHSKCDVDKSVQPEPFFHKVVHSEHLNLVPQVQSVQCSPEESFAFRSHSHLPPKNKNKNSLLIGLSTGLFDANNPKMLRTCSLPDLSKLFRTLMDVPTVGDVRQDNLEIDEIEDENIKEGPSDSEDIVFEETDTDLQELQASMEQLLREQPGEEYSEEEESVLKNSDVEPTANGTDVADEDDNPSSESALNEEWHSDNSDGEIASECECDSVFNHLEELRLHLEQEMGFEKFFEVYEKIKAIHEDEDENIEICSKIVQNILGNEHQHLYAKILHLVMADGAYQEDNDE

[3] = biological target: T2, Serine/threonine-protein kinase Nek1 (Homo sapiens); conditions: at 1 µM
[4] = biological target: T3, Serine/threonine-protein kinase Nek2 (Homo sapiens) (UniProt P51955); conditions: at 0.1 µM
T3 sequence (whole entry): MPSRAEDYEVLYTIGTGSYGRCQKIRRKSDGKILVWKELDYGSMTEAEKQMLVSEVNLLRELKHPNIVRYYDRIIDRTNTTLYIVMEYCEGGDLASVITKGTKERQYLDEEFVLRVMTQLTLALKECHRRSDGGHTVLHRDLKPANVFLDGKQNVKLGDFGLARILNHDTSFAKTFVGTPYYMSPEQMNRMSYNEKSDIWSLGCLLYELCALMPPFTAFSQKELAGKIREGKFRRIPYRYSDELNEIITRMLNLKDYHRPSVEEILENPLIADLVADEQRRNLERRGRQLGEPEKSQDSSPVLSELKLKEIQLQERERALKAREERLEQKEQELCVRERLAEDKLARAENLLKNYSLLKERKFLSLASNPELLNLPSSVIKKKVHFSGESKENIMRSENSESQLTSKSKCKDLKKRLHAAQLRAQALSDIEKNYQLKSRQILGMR

[5] = biological target: T3, Serine/threonine-protein kinase Nek2 (Homo sapiens); conditions: at 1 µM
[6] = biological target: Serine/threonine-protein kinase Nek6 (Homo sapiens) (UniProt Q9HC98); conditions: at 0.1 µM
Chain of Serine/threonine-protein kinase Nek6 (Homo sapiens) (Q9HC98 whole entry): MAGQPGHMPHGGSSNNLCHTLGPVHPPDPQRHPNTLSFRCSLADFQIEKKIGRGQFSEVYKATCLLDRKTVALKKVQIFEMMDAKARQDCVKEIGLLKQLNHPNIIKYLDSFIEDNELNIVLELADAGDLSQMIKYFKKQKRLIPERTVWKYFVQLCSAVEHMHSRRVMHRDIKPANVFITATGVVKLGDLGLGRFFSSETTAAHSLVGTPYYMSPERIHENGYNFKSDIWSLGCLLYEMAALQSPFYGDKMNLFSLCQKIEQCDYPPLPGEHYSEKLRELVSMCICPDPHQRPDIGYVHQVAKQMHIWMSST

[7] = biological target: Serine/threonine-protein kinase Nek6 (Homo sapiens) (UniProt Q9HC98); conditions: at 1 µM
[8] = biological target: Serine/threonine-protein kinase Nek7 (Homo sapiens) (UniProt Q8TDX7); conditions: at 0.1 µM
Chain of Serine/threonine-protein kinase Nek7 (Homo sapiens) (Q8TDX7 whole entry, looked up): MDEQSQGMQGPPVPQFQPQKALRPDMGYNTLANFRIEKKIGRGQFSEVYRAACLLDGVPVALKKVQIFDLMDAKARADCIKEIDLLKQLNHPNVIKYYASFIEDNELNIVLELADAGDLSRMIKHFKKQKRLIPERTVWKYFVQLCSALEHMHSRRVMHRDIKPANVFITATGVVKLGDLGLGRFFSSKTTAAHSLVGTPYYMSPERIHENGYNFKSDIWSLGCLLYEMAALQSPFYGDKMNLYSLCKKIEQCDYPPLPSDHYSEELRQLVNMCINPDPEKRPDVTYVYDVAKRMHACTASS

[9] = biological target: Serine/threonine-protein kinase Nek7 (Homo sapiens) (UniProt Q8TDX7); conditions: at 1 µM
[10] = biological target: T4, Serine/threonine-protein kinase Nek9 (Homo sapiens) (UniProt Q8TD19); conditions: at 0.1 µM
T4 sequence (whole entry): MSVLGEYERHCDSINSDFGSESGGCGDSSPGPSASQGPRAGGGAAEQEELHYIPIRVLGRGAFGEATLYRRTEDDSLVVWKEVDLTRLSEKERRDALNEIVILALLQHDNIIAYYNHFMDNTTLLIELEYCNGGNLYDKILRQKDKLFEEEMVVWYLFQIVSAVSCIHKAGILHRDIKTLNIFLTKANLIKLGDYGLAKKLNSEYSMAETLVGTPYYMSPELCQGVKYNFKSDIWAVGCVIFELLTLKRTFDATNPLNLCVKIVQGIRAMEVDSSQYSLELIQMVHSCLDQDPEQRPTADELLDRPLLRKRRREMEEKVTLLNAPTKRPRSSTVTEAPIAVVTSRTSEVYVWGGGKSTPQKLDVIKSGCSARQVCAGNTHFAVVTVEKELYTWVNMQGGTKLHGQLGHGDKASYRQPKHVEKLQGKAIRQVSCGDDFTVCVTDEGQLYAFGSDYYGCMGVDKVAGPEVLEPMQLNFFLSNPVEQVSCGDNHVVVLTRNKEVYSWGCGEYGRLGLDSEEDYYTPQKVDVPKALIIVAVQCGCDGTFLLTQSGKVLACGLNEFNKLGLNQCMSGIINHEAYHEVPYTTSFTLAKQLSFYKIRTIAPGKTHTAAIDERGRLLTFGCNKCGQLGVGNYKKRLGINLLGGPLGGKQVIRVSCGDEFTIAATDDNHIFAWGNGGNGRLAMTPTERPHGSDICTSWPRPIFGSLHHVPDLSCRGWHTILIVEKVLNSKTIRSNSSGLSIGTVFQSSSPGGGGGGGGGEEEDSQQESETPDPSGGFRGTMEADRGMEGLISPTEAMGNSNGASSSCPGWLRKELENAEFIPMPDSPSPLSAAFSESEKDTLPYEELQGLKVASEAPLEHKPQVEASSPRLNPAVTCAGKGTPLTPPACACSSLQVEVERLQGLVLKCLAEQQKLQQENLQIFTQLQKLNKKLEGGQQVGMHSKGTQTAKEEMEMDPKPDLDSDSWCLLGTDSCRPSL

[11] = biological target: T4, Serine/threonine-protein kinase Nek9 (Homo sapiens); conditions: at 1 µM
[12] = biological target: Serine/threonine-protein kinase PLK1 (Homo sapiens) (UniProt P53350); conditions: at 0.1 µM
Chain of Serine/threonine-protein kinase PLK1 (Homo sapiens) (P53350 whole entry): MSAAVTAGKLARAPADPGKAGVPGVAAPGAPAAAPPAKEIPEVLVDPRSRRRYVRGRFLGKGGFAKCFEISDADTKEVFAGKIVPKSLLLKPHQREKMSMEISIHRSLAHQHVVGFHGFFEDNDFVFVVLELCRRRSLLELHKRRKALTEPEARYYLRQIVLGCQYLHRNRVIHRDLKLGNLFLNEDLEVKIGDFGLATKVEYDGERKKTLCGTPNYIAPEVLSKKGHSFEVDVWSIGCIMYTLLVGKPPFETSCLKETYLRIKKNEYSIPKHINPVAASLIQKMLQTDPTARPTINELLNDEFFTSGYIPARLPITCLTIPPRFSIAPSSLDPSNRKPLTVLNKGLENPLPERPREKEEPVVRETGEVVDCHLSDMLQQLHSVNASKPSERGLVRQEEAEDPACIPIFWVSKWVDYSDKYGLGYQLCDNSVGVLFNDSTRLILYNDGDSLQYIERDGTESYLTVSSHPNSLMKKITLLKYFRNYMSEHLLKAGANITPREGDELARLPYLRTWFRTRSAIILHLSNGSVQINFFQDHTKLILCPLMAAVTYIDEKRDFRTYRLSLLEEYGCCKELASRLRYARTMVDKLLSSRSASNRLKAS

[13] = biological target: Serine/threonine-protein kinase PLK1 (Homo sapiens) (UniProt P53350); conditions: at 1 µM
[14] = biological target: T5, Dual specificity protein kinase TTK (Homo sapiens) (UniProt P33981); conditions: at 0.1 µM
T5 sequence (whole entry): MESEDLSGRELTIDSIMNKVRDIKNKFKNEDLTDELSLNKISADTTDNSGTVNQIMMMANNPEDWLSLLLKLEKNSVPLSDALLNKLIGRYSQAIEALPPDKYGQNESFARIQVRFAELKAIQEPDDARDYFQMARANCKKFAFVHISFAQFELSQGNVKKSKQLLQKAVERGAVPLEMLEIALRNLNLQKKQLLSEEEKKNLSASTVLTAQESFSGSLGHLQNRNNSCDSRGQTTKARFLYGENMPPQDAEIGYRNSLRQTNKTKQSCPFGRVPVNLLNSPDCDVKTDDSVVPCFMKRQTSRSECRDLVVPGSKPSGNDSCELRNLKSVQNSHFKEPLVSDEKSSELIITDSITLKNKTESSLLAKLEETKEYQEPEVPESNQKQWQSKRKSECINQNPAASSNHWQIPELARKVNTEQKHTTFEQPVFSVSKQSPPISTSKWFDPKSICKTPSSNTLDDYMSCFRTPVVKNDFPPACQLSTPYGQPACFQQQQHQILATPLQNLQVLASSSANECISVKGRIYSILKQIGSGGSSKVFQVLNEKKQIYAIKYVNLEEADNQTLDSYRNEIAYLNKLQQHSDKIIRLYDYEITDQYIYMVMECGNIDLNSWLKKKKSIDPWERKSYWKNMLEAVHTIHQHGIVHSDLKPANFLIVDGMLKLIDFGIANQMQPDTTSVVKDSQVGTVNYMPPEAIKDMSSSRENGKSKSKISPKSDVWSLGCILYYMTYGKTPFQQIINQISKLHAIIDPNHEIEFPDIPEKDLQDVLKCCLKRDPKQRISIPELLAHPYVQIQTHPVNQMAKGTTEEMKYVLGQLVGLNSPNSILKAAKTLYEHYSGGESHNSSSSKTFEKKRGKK

[15] = system: T6, Receptor-type tyrosine-protein kinase FLT3 (Homo sapiens), P36888 [D835Y]; conditions: at 1 µM
T6 sequence (whole entry): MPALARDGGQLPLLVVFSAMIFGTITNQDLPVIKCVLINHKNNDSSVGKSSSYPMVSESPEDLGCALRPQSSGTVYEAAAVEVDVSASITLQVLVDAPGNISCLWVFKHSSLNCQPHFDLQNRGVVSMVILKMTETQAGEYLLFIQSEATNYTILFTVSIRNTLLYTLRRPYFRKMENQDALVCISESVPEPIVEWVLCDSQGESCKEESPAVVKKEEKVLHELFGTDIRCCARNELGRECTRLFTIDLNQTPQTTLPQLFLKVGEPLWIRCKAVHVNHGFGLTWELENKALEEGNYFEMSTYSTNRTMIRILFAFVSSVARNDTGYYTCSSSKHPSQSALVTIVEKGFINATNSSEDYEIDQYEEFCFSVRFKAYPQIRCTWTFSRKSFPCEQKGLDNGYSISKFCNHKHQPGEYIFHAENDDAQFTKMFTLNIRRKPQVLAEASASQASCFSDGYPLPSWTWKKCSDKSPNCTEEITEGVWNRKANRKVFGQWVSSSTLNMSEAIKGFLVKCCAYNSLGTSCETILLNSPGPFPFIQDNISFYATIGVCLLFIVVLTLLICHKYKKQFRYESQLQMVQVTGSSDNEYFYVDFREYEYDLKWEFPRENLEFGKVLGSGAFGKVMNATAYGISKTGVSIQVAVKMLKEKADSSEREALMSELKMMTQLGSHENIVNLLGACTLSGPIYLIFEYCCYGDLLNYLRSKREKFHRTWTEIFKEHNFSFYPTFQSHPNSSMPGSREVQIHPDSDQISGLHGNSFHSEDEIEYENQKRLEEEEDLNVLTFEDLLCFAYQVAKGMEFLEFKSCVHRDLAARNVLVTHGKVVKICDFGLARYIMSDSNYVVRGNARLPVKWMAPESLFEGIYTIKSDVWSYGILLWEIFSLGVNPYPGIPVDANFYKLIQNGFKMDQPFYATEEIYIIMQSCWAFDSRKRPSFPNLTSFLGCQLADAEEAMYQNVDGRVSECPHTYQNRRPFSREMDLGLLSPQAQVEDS

[16] = biological target: Vascular endothelial growth factor receptor 3 (Homo sapiens) (UniProt P35916); conditions: at 0.1 µM
Chain of Vascular endothelial growth factor receptor 3 (Homo sapiens) (P35916 whole entry): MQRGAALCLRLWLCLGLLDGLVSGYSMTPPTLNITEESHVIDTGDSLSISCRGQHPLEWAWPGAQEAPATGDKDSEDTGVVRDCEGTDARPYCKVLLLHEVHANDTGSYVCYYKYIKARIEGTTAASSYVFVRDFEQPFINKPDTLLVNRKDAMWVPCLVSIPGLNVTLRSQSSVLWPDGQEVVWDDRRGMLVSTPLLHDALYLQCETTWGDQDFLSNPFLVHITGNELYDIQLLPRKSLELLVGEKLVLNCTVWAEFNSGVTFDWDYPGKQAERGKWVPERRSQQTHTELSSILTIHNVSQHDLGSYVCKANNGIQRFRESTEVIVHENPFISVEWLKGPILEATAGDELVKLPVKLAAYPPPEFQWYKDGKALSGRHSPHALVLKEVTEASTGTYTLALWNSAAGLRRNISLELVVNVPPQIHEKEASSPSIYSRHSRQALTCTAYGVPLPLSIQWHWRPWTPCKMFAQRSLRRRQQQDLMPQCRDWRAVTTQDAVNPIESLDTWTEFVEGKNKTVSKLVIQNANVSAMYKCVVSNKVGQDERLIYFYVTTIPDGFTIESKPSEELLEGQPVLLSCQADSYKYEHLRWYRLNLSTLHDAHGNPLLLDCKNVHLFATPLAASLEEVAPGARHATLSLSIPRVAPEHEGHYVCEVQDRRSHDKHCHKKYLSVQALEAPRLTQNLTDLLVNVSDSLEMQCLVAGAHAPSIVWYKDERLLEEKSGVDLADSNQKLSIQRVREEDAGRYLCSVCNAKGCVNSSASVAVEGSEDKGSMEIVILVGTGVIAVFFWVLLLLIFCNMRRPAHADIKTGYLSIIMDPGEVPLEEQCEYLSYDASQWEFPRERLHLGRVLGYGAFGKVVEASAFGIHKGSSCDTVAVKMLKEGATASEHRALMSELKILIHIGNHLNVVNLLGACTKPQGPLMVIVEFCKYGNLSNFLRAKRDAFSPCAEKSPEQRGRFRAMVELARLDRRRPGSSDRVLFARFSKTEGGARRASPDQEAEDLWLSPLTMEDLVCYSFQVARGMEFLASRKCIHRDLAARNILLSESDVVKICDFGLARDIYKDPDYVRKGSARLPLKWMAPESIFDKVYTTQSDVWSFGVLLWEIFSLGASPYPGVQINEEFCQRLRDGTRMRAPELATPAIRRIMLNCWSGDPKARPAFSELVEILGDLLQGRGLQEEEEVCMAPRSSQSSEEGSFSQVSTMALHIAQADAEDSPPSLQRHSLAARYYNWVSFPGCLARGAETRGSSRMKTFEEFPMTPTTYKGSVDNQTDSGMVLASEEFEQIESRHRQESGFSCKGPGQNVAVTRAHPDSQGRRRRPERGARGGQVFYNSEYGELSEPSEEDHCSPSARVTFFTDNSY

[17] = biological target: Vascular endothelial growth factor receptor 3 (Homo sapiens) (UniProt P35916); conditions: at 1 µM
[18] = biological target: Macrophage colony-stimulating factor 1 receptor (Homo sapiens) (UniProt P07333); conditions: at 0.1 µM
Chain of Macrophage colony-stimulating factor 1 receptor (Homo sapiens) (P07333 whole entry): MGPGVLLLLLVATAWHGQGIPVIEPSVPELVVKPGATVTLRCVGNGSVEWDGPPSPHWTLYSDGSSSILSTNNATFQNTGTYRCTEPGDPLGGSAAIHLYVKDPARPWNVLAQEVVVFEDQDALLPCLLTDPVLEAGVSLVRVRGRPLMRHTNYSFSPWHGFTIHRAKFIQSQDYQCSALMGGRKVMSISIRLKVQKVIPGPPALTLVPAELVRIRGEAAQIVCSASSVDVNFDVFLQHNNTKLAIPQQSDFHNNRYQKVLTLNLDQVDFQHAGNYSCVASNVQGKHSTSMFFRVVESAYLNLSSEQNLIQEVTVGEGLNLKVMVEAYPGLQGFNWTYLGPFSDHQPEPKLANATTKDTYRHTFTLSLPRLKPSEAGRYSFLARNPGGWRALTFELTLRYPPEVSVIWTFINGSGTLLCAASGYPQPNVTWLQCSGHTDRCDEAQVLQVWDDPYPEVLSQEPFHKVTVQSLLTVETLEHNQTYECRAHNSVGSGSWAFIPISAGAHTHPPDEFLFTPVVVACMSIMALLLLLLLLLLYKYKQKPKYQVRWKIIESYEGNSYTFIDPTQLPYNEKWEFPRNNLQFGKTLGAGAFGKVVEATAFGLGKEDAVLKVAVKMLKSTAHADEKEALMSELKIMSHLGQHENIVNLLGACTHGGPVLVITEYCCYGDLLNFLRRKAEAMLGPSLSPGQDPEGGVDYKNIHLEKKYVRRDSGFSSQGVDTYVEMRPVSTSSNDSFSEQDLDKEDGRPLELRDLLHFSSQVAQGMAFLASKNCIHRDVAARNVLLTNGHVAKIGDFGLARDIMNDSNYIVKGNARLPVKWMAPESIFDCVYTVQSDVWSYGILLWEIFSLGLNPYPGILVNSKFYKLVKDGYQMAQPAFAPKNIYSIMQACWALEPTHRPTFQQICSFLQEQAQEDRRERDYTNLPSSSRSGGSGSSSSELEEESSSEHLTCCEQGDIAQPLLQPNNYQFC

[19] = biological target: Macrophage colony-stimulating factor 1 receptor (Homo sapiens) (UniProt P07333); conditions: at 1 µM
[20] = biological target: Tyrosine-protein kinase Fyn (Homo sapiens) (UniProt P06241); conditions: at 0.1 µM
Chain of Tyrosine-protein kinase Fyn (Homo sapiens) (P06241 2-537 limits assumed): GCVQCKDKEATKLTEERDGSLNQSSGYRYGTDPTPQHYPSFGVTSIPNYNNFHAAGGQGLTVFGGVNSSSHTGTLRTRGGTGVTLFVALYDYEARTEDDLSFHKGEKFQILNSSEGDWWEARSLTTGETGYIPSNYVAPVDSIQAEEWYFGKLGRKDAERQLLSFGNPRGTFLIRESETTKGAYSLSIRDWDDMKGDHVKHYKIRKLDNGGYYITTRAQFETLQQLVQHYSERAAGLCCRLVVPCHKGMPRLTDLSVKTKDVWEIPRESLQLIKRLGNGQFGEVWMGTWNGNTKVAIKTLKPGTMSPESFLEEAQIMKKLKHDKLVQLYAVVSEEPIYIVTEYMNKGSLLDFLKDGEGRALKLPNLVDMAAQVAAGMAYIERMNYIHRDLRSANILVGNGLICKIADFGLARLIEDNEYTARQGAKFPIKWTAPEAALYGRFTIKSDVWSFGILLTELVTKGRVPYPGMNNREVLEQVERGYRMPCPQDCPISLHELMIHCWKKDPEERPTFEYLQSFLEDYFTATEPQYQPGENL

Row | SMILES | inhibition [1] | inhibition [2] | inhibition [3] | inhibition [4] | inhibition [5] | inhibition [6] | inhibition [7] | inhibition [8] | inhibition [9] | inhibition [10] | inhibition [11] | inhibition [12] | inhibition [13] | inhibition [14] | inhibition [15] | inhibition [16] | inhibition [17] | inhibition [18] | inhibition [19] | inhibition [20]
1 | NS(=O)(=O)c1ccc(N/C=C2\C(=O)Nc3ccc4ncsc4c32)cc1 | 41.9% | 2.04% | 3.28% | 6.71% | 8.52% | 1.42% | 4.37% | 1.21% | 7.53% | 5.84% | 22.4% | 4.2% | 4.96% | 40.1% | 81.1% | 38.2% | 93.1% | 29.5% | 58.6% | 2.85%
2 | Fc1ccc(-c2ncn(C3CCNCC3)c2-c2ccnc(Oc3ccccc3)n2)cc1 | 3.7% | 1.07% | 1.73% | 3.29% | 1.85% | 7.63% | 2.1% | 2.34% | 6.68% | 2.53% | 5.18% | 3.38% | 3.09% | 6.21% | -0.44% | -7.44% |  | -0.76% | 3.02% | -2.88%
